Test results from ChEMBL document CHEMBL2218924, “A broad activity screen in support of a chemogenomic map for kinase signalling research and drug discovery” (Biochem J, 2013).

Key:
[1] = molecular target: T1, Rhodopsin kinase GRK7 (Homo sapiens) (UniProt Q8WTQ7); details: at 10 µM
T1 sequence (whole entry): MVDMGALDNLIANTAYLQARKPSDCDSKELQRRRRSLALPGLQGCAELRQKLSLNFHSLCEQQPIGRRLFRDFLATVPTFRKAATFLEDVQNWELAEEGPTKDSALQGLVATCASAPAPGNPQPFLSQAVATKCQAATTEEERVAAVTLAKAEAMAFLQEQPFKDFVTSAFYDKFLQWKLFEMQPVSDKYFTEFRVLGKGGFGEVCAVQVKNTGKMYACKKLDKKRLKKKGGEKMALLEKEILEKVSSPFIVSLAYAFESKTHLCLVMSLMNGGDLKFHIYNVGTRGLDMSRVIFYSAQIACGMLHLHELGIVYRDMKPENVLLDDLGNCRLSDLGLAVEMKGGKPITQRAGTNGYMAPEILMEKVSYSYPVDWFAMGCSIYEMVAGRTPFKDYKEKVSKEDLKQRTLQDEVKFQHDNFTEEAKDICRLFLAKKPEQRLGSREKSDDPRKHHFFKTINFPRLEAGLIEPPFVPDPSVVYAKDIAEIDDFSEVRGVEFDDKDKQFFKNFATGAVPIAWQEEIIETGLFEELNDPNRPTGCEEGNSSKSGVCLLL

[2] = molecular target: Glycogen synthase kinase-3 alpha (Homo sapiens) (UniProt P49840); details: at 10 µM
Chain of Glycogen synthase kinase-3 alpha (Homo sapiens) (P49840 2-483 limits assumed): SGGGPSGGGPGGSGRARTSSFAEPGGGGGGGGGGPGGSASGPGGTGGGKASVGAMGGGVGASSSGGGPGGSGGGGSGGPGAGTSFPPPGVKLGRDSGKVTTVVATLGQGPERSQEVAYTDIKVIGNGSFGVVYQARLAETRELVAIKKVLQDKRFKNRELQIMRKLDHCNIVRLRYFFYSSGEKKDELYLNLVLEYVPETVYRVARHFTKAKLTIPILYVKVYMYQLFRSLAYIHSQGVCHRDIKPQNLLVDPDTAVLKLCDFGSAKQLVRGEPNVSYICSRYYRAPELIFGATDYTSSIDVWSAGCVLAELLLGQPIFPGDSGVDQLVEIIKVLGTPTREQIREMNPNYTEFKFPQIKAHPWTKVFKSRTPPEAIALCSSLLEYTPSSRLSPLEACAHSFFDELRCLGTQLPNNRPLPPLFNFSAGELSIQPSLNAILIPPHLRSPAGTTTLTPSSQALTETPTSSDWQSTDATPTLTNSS

[3] = molecular target: Glycogen synthase kinase-3 beta (Homo sapiens) (UniProt P49841); details: at 1 µM
Chain of Glycogen synthase kinase-3 beta (Homo sapiens) (P49841 whole entry, looked up): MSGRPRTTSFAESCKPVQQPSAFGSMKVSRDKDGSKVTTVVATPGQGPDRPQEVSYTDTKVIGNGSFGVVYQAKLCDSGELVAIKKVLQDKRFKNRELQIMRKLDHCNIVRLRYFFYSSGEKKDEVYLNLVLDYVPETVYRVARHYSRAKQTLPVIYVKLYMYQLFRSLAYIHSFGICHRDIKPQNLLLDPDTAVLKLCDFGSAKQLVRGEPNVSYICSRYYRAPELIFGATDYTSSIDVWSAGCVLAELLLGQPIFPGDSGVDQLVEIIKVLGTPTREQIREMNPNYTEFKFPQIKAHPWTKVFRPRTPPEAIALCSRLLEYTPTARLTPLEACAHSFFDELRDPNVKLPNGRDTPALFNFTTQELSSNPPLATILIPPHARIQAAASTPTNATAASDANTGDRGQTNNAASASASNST

[4] = molecular target: Glycogen synthase kinase-3 beta (Homo sapiens) (UniProt P49841); details: at 10 µM
[5] = molecular target: Homeodomain-interacting protein kinase 1 (Homo sapiens) (UniProt Q86Z02); details: at 1 µM
Chain of Homeodomain-interacting protein kinase 1 (Homo sapiens) (Q86Z02 whole entry, looked up): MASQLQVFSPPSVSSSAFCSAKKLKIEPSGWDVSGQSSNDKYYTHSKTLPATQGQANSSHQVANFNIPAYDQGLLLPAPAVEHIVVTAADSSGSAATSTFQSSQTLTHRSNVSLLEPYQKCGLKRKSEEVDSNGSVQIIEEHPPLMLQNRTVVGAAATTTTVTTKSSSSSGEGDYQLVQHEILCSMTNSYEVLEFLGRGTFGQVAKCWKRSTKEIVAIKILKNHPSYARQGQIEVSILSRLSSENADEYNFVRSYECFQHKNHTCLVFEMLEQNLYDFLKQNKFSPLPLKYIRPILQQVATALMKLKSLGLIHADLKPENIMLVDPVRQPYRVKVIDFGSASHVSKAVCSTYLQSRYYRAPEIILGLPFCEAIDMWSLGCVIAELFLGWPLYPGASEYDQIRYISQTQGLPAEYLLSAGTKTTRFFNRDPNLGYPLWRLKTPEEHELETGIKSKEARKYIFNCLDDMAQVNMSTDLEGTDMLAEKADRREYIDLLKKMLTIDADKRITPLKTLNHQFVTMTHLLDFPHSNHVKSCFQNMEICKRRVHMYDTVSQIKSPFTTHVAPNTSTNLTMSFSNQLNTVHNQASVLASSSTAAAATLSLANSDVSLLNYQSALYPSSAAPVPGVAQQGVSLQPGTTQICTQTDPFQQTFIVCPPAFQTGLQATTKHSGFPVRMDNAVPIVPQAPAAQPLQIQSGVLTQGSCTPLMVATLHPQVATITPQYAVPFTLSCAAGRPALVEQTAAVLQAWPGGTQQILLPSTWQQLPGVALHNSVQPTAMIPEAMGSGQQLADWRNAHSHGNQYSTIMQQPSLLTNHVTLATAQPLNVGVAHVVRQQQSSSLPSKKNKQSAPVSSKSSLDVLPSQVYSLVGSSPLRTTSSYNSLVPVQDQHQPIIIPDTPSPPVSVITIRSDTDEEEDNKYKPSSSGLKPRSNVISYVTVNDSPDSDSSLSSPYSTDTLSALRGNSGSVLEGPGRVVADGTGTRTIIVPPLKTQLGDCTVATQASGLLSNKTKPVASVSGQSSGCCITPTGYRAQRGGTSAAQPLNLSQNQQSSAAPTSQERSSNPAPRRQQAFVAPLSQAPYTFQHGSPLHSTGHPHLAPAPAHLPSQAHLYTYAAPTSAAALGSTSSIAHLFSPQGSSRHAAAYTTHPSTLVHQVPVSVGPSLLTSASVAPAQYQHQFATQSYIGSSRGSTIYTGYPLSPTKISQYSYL

[6] = molecular target: Homeodomain-interacting protein kinase 1 (Homo sapiens) (UniProt Q86Z02); details: at 10 µM
[7] = molecular target: Homeodomain-interacting protein kinase 2 (Homo sapiens) (UniProt Q9H2X6); details: at 1 µM
Chain of Homeodomain-interacting protein kinase 2 (Homo sapiens) (Q9H2X6 whole entry, looked up): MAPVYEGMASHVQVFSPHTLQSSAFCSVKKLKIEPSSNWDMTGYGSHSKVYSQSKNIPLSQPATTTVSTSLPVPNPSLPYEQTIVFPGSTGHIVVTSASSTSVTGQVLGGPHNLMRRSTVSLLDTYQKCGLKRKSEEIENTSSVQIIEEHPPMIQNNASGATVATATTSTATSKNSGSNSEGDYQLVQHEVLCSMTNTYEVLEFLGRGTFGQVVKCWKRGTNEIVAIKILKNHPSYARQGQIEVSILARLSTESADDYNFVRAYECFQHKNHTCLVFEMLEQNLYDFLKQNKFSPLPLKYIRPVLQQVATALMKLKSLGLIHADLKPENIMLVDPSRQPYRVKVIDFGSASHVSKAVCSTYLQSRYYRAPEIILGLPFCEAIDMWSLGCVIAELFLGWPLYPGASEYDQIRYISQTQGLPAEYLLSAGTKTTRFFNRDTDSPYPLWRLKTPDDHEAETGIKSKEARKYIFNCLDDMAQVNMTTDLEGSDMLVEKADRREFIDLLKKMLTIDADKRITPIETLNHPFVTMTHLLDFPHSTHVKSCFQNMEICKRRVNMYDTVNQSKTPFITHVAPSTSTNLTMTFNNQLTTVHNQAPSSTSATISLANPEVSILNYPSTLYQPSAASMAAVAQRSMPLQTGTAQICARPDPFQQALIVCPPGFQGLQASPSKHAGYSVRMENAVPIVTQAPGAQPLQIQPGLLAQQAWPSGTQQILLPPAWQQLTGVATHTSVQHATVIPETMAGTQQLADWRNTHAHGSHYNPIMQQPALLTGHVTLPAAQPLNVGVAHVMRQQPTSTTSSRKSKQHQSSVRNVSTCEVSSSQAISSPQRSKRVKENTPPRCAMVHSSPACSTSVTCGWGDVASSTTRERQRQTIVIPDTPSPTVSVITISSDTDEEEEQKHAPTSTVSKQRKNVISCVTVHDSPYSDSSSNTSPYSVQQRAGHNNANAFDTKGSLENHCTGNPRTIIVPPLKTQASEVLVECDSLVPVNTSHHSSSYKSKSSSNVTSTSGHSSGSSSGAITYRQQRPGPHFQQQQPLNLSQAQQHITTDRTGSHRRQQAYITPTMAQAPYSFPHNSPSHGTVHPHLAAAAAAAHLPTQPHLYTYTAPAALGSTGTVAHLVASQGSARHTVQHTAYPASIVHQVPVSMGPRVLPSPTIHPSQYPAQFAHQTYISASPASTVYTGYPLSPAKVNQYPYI

[8] = molecular target: Homeodomain-interacting protein kinase 2 (Homo sapiens) (UniProt Q9H2X6); details: at 10 µM
[9] = molecular target: Homeodomain-interacting protein kinase 3 (Homo sapiens) (UniProt Q9H422); details: at 1 µM
Chain of Homeodomain-interacting protein kinase 3 (Homo sapiens) (Q9H422 whole entry, looked up): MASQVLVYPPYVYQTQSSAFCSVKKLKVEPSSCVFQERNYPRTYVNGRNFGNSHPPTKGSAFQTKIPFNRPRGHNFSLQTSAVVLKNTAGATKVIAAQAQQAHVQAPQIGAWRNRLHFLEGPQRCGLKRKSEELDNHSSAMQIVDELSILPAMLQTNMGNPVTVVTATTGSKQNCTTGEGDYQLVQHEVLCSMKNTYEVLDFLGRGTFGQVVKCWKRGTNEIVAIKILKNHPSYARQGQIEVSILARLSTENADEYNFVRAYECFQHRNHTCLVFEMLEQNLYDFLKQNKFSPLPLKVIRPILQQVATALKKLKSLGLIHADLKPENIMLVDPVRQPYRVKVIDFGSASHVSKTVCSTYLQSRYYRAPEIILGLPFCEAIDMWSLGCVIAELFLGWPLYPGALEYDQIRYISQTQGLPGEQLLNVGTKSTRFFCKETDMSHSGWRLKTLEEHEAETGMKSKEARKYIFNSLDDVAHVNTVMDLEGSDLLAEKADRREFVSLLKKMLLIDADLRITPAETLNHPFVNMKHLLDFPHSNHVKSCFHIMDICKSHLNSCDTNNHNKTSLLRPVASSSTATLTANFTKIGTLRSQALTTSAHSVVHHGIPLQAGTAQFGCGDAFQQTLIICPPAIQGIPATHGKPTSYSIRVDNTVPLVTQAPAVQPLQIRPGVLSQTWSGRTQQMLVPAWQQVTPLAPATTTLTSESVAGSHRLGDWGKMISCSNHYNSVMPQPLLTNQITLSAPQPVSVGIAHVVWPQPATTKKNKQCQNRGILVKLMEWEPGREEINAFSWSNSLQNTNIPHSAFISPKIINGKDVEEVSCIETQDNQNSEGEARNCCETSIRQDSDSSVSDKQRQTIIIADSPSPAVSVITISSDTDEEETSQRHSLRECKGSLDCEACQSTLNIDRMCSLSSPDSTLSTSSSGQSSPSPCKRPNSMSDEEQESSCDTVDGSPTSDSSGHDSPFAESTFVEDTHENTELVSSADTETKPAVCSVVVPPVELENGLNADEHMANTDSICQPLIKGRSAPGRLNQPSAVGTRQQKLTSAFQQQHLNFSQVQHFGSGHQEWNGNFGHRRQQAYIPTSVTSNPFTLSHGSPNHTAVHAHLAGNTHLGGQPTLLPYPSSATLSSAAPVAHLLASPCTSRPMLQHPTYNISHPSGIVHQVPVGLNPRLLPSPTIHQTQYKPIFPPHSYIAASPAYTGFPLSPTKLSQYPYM

[10] = molecular target: Homeodomain-interacting protein kinase 3 (Homo sapiens) (UniProt Q9H422); details: at 10 µM
[11] = molecular target: T2, Serine/threonine-protein kinase haspin (Homo sapiens) (UniProt Q8TF76); details: at 1 µM
T2 sequence (whole entry): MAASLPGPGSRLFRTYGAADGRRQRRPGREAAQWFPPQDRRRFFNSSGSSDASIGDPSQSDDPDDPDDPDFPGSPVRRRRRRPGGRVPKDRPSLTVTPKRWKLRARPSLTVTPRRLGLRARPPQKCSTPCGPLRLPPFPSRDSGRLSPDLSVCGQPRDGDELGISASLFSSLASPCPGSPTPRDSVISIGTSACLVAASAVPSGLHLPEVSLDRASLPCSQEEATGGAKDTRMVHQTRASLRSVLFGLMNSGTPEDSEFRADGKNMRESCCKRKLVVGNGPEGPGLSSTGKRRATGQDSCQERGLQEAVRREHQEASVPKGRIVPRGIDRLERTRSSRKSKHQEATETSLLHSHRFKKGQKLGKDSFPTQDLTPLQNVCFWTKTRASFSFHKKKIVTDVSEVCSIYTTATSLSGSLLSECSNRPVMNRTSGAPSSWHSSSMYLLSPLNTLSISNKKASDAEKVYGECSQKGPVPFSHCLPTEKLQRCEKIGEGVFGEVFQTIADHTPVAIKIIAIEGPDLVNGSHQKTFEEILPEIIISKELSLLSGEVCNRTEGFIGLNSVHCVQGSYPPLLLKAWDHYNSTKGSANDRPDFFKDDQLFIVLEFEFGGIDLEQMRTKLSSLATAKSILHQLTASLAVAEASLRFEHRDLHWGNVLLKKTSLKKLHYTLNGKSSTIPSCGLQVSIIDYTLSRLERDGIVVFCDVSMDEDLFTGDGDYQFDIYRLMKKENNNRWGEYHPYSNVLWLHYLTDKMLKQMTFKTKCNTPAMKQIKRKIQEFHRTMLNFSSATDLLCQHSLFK

[12] = molecular target: T2, Serine/threonine-protein kinase haspin (Homo sapiens); details: at 10 µM
[13] = molecular target: Tyrosine-protein kinase HCK (Homo sapiens) (UniProt P08631); details: at 1 µM
Chain of Tyrosine-protein kinase HCK (Homo sapiens) (P08631 2-526 limits assumed): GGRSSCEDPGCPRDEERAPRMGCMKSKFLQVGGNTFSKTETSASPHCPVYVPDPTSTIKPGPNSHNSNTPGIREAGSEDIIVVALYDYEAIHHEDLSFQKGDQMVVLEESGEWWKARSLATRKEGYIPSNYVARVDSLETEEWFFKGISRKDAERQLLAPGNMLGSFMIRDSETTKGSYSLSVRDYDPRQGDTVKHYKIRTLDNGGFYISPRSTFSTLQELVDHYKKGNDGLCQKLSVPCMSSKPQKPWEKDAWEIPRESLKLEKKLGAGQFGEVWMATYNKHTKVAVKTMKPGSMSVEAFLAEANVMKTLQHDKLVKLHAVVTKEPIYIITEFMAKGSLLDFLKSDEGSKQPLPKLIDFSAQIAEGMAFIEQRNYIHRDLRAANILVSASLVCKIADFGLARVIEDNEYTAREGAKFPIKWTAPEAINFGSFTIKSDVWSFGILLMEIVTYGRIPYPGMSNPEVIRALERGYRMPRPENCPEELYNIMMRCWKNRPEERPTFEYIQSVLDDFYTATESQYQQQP

[14] = molecular target: Tyrosine-protein kinase HCK (Homo sapiens) (UniProt P08631); details: at 10 µM
[15] = molecular target: Tyrosine-protein kinase HCK (Homo sapiens) (UniProt P08631); details: at 1 µM; remark: listed apart in the source
[16] = molecular target: Tyrosine-protein kinase HCK (Homo sapiens) (UniProt P08631); details: at 10 µM; remark: listed apart in the source
[17] = molecular target: T3, Protein kinase C zeta type (Homo sapiens) (UniProt Q05513); details: at 10 µM
T3 sequence (whole entry): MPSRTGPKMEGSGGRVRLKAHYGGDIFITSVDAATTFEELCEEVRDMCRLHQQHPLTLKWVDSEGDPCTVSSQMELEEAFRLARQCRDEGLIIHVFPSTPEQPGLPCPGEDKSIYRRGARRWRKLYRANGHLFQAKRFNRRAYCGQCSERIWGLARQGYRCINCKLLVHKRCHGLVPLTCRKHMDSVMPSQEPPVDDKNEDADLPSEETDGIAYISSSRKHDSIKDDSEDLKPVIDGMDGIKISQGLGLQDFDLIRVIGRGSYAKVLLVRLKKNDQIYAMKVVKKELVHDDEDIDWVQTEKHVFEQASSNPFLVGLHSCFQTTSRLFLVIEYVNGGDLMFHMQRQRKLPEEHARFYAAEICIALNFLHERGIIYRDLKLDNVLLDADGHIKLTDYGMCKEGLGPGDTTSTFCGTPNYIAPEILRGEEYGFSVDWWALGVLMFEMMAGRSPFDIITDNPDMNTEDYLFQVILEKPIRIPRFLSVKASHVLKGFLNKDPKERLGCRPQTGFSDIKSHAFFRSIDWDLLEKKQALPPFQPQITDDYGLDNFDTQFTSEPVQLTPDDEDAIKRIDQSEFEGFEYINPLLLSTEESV

[18] = molecular target: Insulin-like growth factor 1 receptor (Homo sapiens) (UniProt P08069); details: at 10 µM
[19] = molecular target: Insulin-like growth factor 1 receptor (Homo sapiens) (UniProt P08069); details: at 1 µM
[20] = molecular target: Glycogen synthase kinase-3 alpha (Homo sapiens) (UniProt P49840); details: at 1 µM

SMILES	residual activity [1] [%]	residual activity [2] [%]	residual activity [3] [%]	residual activity [4] [%]	residual activity [5] [%]	residual activity [6] [%]	residual activity [7] [%]	residual activity [8] [%]	residual activity [9] [%]	residual activity [10] [%]	residual activity [11] [%]	residual activity [12] [%]	residual activity [13] [%]	residual activity [14] [%]	residual activity [15] [%]	residual activity [16] [%]	residual activity [17] [%]	residual activity [18] [%]	residual activity [19] [%]	residual activity [20] [%]
O=c1cc(N2CCOCC2)oc2c1ccc1ccccc12	87	80	101	73	90	50	70	22	71	21	74	26	85	77	101	110	91			
O=c1cc(N2CCNCC2)oc2c(-c3ccccc3)cccc12	84		78	84	101	96	97	90	90	99	83	38	79	66		95		149		
CCN(CC)CCNC(=O)c1c(C)[nH]c(/C=C2\C(=O)Nc3ccc(Cl)cc32)c1C	9				32	4	6	1	9	-5	43	12	13	3	9	0		13	135	
CCCCc1c(-c2ccc(O)cc2)[nH]c2nccnc12	87	20	79	73				62			34	12	64	23	63	64			131	62
COc1cc2nccc(Oc3ccc(NC(=S)NC(=O)c4ccccc4C)cc3)c2cc1OC	84	147	86	99	93		100	91	88	101	80	35	7	1	11	3		148	120	120
O=C(CCCc1ccc(-c2ccccc2F)cc1)Nc1ccc(O)cc1	86	84	102	79	108	104	111	105	103	98		98	96	62	106	89		100	104	
O=C(Nc1nc2ccccc2n1CCN1CCOCC1)c1cccc([N+](=O)[O-])c1	79	116												77						113
O=C1Cc2c([nH]c3ccc([N+](=O)[O-])cc23)-c2ccccc2N1		2	-1	3	109	100							41	28	81	81		123		1
COc1cc2nccc(Oc3ccc(NC(=O)Nc4cc(C)on4)c(Cl)c3)c2cc1OC		123			96	106							7	2	5	6			135	107
CC(C)(C)c1nc2c3ccc(F)cc3c3c(=O)[nH]ccc3c2[nH]1						98	65	21	79	45	74	34	49	31	68	60			119	
CN([C@@H](Cc1ccc(OS(=O)(=O)c2cccc3cnccc23)cc1)C(=O)N1CCN(c2ccccc2)CC1)S(=O)(=O)c1cccc2cnccc12	85											57	86	61				182		
O=c1cc(N2CCOCC2)oc2c(-c3ccccc3)cccc12	81											54	66	58					133	
N#Cc1c(NC(=O)c2cccc3ccccc23)sc2c1CCCC2		80		100					99	99	82	64	63	55			100	128	136	84
O=S(=O)(c1cccc2cnccc12)N1CCCNCC1			136								60	8								
c1ccc(-c2cnc(Nc3ccc(OCCN4CCCC4)cc3)s2)cc1		133					67	19	78	31	77	51	57	24	71	11	109	108	119	109
COc1cc2ncnc(Nc3cccc(Cl)c3)c2cc1OC		121							110				48	13	40	4	110		111	101
Fc1ccc(-c2nc3n(c2-c2ccncc2)CCS3)cc1		88						91				96	95	94						88
NC(=O)c1ccc(-c2nc(-c3ccc4c(c3)OCCO4)c(-c3ccccn3)[nH]2)cc1			117	98							95	82	68	66				137		
